# Values joined by “and” are separate entries in the source; they are usually repeats but may differ in a detail not shown here. Identical values can stand only once. Unmarked numbers belong to inactive results. Results filed as inconclusive are left out. For some of these results: Results with a measured potency or affinity are listed apart. Active and inactive are the calls of the source.
# What was measured:
# [1] = Ebola virus entry assay, green fluorescence channel
# [2] = Ebola virus entry assay, blue channel fluorescence
# [3] = qHTS Assay for Identifying Gametocytocidal Compounds (AID 743244; active means well fitted curve in the direction sought with a large enough effect; an effect the other way counts as inactive or inconclusive; further: potency means the concentration at half of the fitted maximal effect;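 on max response: on the % scale 0 is the no-effect control and ±100 the full control effect; actives lower the fluorescent signal which means gametocytes are killed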); settings: P. falciparum 3D7 stage III-V gametocytes, alamarBlue, 72 h; max response: stronger effect = lower value
# Outline: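 Viability read-out was resazurin reduction (alamarBlue, 24 h) measured at Ex 525/Em 598 nm. Beforehand, late-stage (III-V) 3D7 P. falciparum gametocytes at 20,000 cells/well were incubated with compound 72 h at 37C under 5% CO2.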
# [4] = qHTS assay for small molecule antagonists of the retinoid-related orphan receptor gamma (ROR-gamma) signaling pathway - cell viability counter screen (AID 720652; active means well fitted curve in the direction sought with a large enough effect in the repeat runs; an effect the other way counts as inactive or inconclusive;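 further: potency means the concentration at half of the fitted maximal effect; compound exposure lasted 16 hr before ATP read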); settings: RORgamma reporter cell line viability counter screen; series mostly up to 92.2 µM
# Outline: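 Cytotoxicity is quantified via intracellular ATP (CellTiter-Glo luminescence) in doxycycline-induced CHO ROR response element-luciferase reporter cells treated with compound for 16 hr at 37 C, 5% CO2.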
# [5] = qHTS assay for small molecule agonists of the antioxidant response element (ARE) signaling pathway measured by Nrf2-dependant transcriptional activity - cell viability counter screen (AID 720653; active means well fitted curve in the direction sought with a large enough effect in the repeat runs; an effect the other way counts as inactive or inconclusive; further: on the % scale 0 is the no-effect control and ±100 the full control effect); settings: ARE-bla HepG2 viability, CellTiter-Glo ATP luminescence, 16 h; max response: stronger effect = lower value
# Outline: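 ARE-bla HepG2 cells (2,000/well) rested 5 hrs at 37C/5% CO2, then exposed to compounds in DMSO for 16 hrs. Viability was read in the same wells as intracellular ATP by luminescence, 30 min at room temperature after reagent addition.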
# [6] = qHTS assay for cell viability of HEK293 cells (AID 743288; active means well fitted curve in the direction sought with a large enough effect; an effect the other way counts as inactive or inconclusive; further: on the % scale 0 is the no-effect control and ±100 the full control effect; nearly all actives have a fitted effect of over 50% in size); settings: ATP luminescence (CellTiter-Glo), 18 h; max response: stronger effect = lower value
# Outline: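 Parental HEK293 cells, 2,000 per well, preincubated at least 5 h at 37 C, then exposed to compounds in DMSO for 18 h at 37 C. Viability by CellTiter-Glo ATP luminescence after 30 min at room temperature.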
# [7] = qHTS assay for cell viability of the p53RE-bla HCT-116 cell line (AID 743292; active means well fitted curve in the direction sought with a large enough effect; an effect the other way counts as inactive or inconclusive; further: potency means the concentration at half of the fitted maximal effect; nearly all actives have a fitted effect of over 55% in size); settings: p53RE-bla HCT-116 viability, ATP luminescence, 16 h; series mostly up to 95 µM
# Outline: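 ATP-based luminescence, 16 h compound exposure at 37 C, p53RE-bla HCT-116 cells at 4,000/well.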
# [8] = qHTS for compounds that reverse cellular toxicity of Amyloid beta (A-beta) peptide in yeast: LOPAC Validation Assay (AID 720559; active means well fitted curve in the direction sought with a large enough effect; an effect the other way counts as inactive or inconclusive;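 further: plate controls were DMSO for no effect and equimolar ferric chloride plus clioquinol rescue for full effect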); settings: yeast expressing A-beta; series mostly up to 46.1 µM
# Outline: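 Yeast expressing toxic A-beta grown with pinned compounds at 30 C for 48 hr. Growth measured as absorbance at 600 nm; data normalized to DMSO and to an equimolar FeCl3/clioquinol mixture as positive control.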
# [9] = qHTS for Activators of Parkin Expression: LOPAC Validation Assay (FLuc Reporter) (AID 720573; active means well fitted curve in the direction sought with a large enough effect; an effect the other way counts as inactive or inconclusive;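 further: 0% = DMSO and 100% = positive control compounds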); settings: Cell line, PRKN promoter firefly luciferase reporter, vehicle wells = 0, positive control = 100%; series mostly up to 46.1 µM
# Outline: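 Neuronal cell line stably expressing FLuc/NLuc coincidence reporter under the Parkin promoter, 1,500 cells/well, dosed 24 h after seeding in 7-point series for 24 h at 37 C. FLuc luminescence read; normalized to DMSO and positive control (100%).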
# [10] = biological target: T1, Hexokinase-4 (Homo sapiens) + Glucokinase regulatory protein (Homo sapiens) (UniProt P35557+Q14397); assay: qHTS assay for inhibitors of recombinant human GCK-GKRP interaction: Diaphorase-coupled assay (AID 743205; active means well fitted curve in the direction sought with a large enough effect; an effect the other way counts as inactive or inconclusive); settings: G6PDH/diaphorase resorufin fluorescence; series mostly up to 57.5 µM
# Outline: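 Compounds pre-incubated 20 min with substrate, then 10 nM GST-GCK with 10 nM FLAG-GKRP added. GCK activity coupled via G6PDH and diaphorase to resorufin (5 mM glucose, 0.4 mM ATP, 0.15 mM NADP+, pH 7.6), read kinetically over 30 minutes at Ex 525/Em 590 nm.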
# [11] = biological target: T1, Hexokinase-4 (Homo sapiens) + Glucokinase regulatory protein (Homo sapiens); assay: qHTS assay for inhibitors of recombinant human GCK-GKRP interaction: ADP-Glo assay (AID 743206; active means well fitted curve in the direction sought with a large enough effect; an effect the other way counts as inactive or inconclusive;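 further: plate controls were DMSO plus enzyme for no effect and no enzyme for full effect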); settings: ADP-Glo luminescence, 60 min, 0% = vehicle-only wells with enzyme present; series mostly up to 76.9 µM
# Outline: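 GST-GCK and FLAG-GKRP (15 nM each in the dispensed mix, with 2 uM S6P) react with 0.4 mM ATP and 5 mM glucose (final) in Hepes pH 7.6 for 60 min at room temperature. ADP is measured by ADP-Glo luminescence.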
# [12] = biological target: T1, Hexokinase-4 (Homo sapiens) + Glucokinase regulatory protein (Homo sapiens); assay: qHTS assay for inhibitors of recombinant human GCK-GKRP interaction: HTRF assay (AID 743207; active means well fitted curve in the direction sought with a large enough effect; an effect the other way counts as inactive or inconclusive;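 further: 0% = DMSO with GCK present and -100% = DMSO wells lacking GCK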); settings: recombinant GCK-GKRP HTRF binding, 60 min; series mostly up to 57.5 µM
# Outline: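 HTRF binding of 5 nM GST-GCK and 5 nM FLAG-GKRP with 2 uM S6P in pH 7.1 Hepes buffer (MgCl2, KCl, DTT, Tween 20, BSA). Anti-FLAG XL665 and anti-GST donor added, 60 min at room temperature; 665/615 nm read, normalized to with- and without-GCK controls.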
# Wherever efficacy is given: 0% is about no effect.
# T1 sequence (P35557 whole entry, looked up): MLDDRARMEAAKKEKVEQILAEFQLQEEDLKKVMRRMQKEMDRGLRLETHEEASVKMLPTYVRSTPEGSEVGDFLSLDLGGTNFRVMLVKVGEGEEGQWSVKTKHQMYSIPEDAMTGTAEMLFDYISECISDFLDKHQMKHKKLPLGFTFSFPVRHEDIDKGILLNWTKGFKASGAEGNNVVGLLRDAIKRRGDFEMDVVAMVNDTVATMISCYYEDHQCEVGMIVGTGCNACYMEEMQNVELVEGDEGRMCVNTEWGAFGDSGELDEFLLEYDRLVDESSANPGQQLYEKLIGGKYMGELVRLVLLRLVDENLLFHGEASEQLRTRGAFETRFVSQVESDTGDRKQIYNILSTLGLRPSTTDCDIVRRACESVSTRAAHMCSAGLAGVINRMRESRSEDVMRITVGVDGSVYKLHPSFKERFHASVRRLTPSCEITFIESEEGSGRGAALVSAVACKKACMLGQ
# T1 sequence (Q14397 whole entry, looked up): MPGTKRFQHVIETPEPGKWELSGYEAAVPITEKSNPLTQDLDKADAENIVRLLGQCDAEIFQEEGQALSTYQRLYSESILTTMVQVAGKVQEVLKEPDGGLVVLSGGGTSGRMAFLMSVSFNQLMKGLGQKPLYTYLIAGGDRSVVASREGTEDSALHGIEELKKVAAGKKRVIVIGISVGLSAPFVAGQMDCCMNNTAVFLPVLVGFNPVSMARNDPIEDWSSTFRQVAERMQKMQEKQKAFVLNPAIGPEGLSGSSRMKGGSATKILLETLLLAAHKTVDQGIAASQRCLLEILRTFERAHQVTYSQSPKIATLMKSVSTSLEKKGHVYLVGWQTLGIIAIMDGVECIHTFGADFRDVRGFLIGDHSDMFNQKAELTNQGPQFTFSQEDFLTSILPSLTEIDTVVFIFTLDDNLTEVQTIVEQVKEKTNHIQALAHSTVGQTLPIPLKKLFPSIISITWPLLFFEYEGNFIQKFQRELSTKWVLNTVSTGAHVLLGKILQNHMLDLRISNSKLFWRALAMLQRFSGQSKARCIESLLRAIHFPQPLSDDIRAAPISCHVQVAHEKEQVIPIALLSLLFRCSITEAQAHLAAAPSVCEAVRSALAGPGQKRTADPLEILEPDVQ
compound,measurement,setting,value
CNCC[C@H](Oc1cccc2ccccc12)c1cccs1,efficacy,[1],-133%
same,AC50,[2],11.2 µM (active)
Cc1ccc(S(=O)(=O)NC(=O)NN2CC3CCCC3C2)cc1 (centres undefined),efficacy,[1],-32.1%
same,outcome,[2],inactive
CO[C@@]12[C@H](COC(N)=O)C3=C(C(=O)C(C)=C(N)C3=O)N1C[C@@H]1N[C@@H]12,efficacy,[1],19.7%
same,outcome,[2],inactive
O=C1CCc2cc(OCCCCc3nnnn3C3CCCCC3)ccc2N1,efficacy,[1],80.2%
same,outcome,[2],inactive
Nc1ccn([C@@H]2O[C@H](CO)[C@@H](O)C2(F)F)c(=O)n1,efficacy,[1],-29.1%
same,outcome,[2],inactive
Clc1ccc(C(c2ccccc2Cl)C(Cl)Cl)cc1 (centres undefined),efficacy,[1],-31.8%
same,outcome,[2],inactive
CCCCC1=NC2(CCCC2)C(=O)N1Cc1ccc(-c2ccccc2-c2nn[nH]n2)cc1,efficacy,[1],32.1%
same,outcome,[2],inactive
COc1cc2ncnc(Nc3ccc(F)c(Cl)c3)c2cc1OCCCN1CCOCC1,efficacy,[1],41.5%
same,AC50,[2],15.8 µM (active)
CN(C)CCC[C@@]1(c2ccc(F)cc2)OCc2cc(C#N)ccc21,efficacy,[1],55%
same,outcome,[2],inactive
CN(C)CC/C=C1\c2ccccc2COc2ccccc21,efficacy,[1],117%
same,outcome,[2],inactive
Cc1nc2n(c(=O)c1CCN1CCC(c3noc4cc(F)ccc34)CC1)CCC[C@H]2O,efficacy,[1],18.4%
same,outcome,[2],inactive
CN(C)c1cc(NC(=O)CNC(C)(C)C)c(O)c2c1C[C@@H]1C[C@H]3[C@H](N(C)C)C(=O)C(C(N)=O)=C(O)[C@@]3(O)C(=O)C1=C2O,efficacy,[1],47.7%
same,outcome,[2],inactive
C[C@H]1c2cccc(O)c2C(O)=C2C(=O)[C@]3(O)C(O)=C(C(N)=O)C(=O)[C@@H](N(C)C)[C@@H]3[C@@H](O)[C@@H]21,efficacy,[1],76.6%
same,outcome,[2],inactive
CN1CCN(CCCN2c3ccccc3Sc3ccc(Cl)cc32)CC1,efficacy,[1],-144%
same,outcome,[2],inactive
CC[C@]1(O)C[C@H]2CN(CCc3c([nH]c4ccccc34)[C@@](C(=O)OC)(c3cc4c(cc3OC)N(C=O)[C@H]3[C@@](O)(C(=O)OC)[C@H](OC(C)=O)[C@]5(CC)C=CCN6CC[C@]43[C@@H]65)C2)C1,efficacy,[1],37.5%
same,outcome,[2],inactive
OC(CCN1CCCC1)(c1ccccc1)C1CCCCC1 (centres undefined),efficacy,[1],120%
same,outcome,[2],inactive
OCCN(CCO)c1nc(N2CCCCC2)c2nc(N(CCO)CCO)nc(N3CCCCC3)c2n1,efficacy,[1],489%
same,outcome,[2],inactive
Cn1c(=O)c2c(ncn2CC(O)CO)n(C)c1=O (centres undefined),efficacy,[1],-15%
same,outcome,[2],inactive
Nc1[nH]c(=O)ncc1F,efficacy,[1],14.3%
same,outcome,[2],inactive
CCOC(=O)[C@H](CCc1ccccc1)N[C@@H](C)C(=O)N1Cc2cc(OC)c(OC)cc2C[C@H]1C(=O)O,efficacy,[1],30.5%
same,outcome,[2],inactive
COc1ccccc1OCCNCC(O)COc1cccc2[nH]c3ccccc3c12 (centres undefined),efficacy,[1],67.7%
same,AC50,[2],11.2 µM (active)
CC(=O)N(O)CCCCCNC(=O)CCC(=O)N(O)CCCCCNC(=O)CCC(=O)N(O)CCCCCN,efficacy,[1],-19.8%
same,outcome,[2],inactive
C=C1C[C@@H]2[C@H](CC[C@]3(C)C(=O)CC[C@@H]23)[C@@]2(C)C=CC(=O)C=C12,max response,[3],-0.643%
same,efficacy,[1],112%
same,outcome,[2],inactive
CC(=O)Oc1ccccc1C(=O)Nc1ncc([N+](=O)[O-])s1,Potency,[4],5.96 µM (active)
same,max response,[3],33.5%
same,efficacy,[1],16.8%
same,outcome,[2],inactive
C[C@]12C/C(=C/O)C(=O)C[C@@H]1CC[C@@H]1[C@@H]2CC[C@@]2(C)[C@H]1CC[C@]2(C)O,max response,[5],3.17% and 10.2%
same,max response,[3],18.9%
same,max response,[6],-10.8% and -7.35%
same,Potency,[7],50.1 µM (active)
same,efficacy,[1],90.8%
same,outcome,[2],inactive
CN(C)C(=O)C(CCN1CCC(O)(c2ccc(Cl)cc2)CC1)(c1ccccc1)c1ccccc1,Potency,[3],11.2 µM (active) and 1.26 µM (active)
same,efficacy,[1],-226%
same,AC50,[2],11.2 µM (active)
CN1CCc2cccc3c2[C@H]1Cc1ccc(O)c(O)c1-3,efficacy,[1],61.6%
same,outcome,[2],inactive
Cc1ccc(NC(=O)c2ccc(CN3CCN(C)CC3)cc2)cc1Nc1nccc(-c2cccnc2)n1,efficacy,[1],71.5%
same,outcome,[2],inactive
CCCNC(=O)NS(=O)(=O)c1ccc(Cl)cc1,efficacy,[1],-18.6%
same,outcome,[2],inactive
CCC(COC(=O)c1cc(OC)c(OC)c(OC)c1)(c1ccccc1)N(C)C (centres undefined),max response,[3],10.7%
same,efficacy,[1],72.4%
same,outcome,[2],inactive
c1cnc2cc3c(cc2n1)C1CNCC3C1,efficacy,[1],-29.9%
same,outcome,[2],inactive
NCC(CC(=O)O)c1ccc(Cl)cc1 (centres undefined),outcome,[8],inactive
same,outcome,[9],inactive
same,outcome,[10],inactive
same,outcome,[11],inactive
same,outcome,[12],inactive
same,max response,[3],0.281% and 9.05%
same,efficacy,[1],-35.7%
same,outcome,[2],inactive

# Reference: PubChem BioAssay (NCATS)
